Bioassay records (PubChem BioAssay)
PvdQ inh – P. aeruginosa PvdQ acylase inhibitors, primary screen, biochemical, fluorescence, plate reader and imaging, single point; inhibition, % at 10 µM; PvdQ acylase [Pseudomonas aeruginosa LESB58]; 340,000 tested, 0.063% active; AID 488965, 2010; purified PvdQ acylase; in the data active = inhibition above about 30%, passing the limit was not always enough;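 note: 0% = vehicle neutral wells and 100% = reference inhibitor wells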
AI-2 QS mod – Vibrio harveyi AI-2 quorum sensing modulators, primary screen, JMH597 strain, luminescence/OD600 ratio | 300,000 tested, 0.4% active | AID 2094, 2009 | activity change, % at 7.5 µM | Vibrio harveyi JMH597 AI-2 luminescence/OD600 ratio, 9 h; stronger effect = lower value; strain lacks LuxN and CqsS sensors; 0 = neutral-control median; in the data active = activity change below about -75%, passing the limit was not always enough;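 note: luminescence divided by OD600 gain over 9 h not by final OD600 alone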
PDI inh – inhibitors of human PDI, primary screen, biochemical, turbidity, single point, plate reader; Protein disulfide-isomerase (Homo sapiens), P07237; PDI insulin aggregation turbidity, A650, 90 min; inhibition, % at 10 µM; 350,000 tested, 0.052% active; AID 588391, 2011;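 active = mean inhibition across replicates of 30% or more, whatever share of single replicates reach that level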
Target sequence (P07237 whole entry, looked up): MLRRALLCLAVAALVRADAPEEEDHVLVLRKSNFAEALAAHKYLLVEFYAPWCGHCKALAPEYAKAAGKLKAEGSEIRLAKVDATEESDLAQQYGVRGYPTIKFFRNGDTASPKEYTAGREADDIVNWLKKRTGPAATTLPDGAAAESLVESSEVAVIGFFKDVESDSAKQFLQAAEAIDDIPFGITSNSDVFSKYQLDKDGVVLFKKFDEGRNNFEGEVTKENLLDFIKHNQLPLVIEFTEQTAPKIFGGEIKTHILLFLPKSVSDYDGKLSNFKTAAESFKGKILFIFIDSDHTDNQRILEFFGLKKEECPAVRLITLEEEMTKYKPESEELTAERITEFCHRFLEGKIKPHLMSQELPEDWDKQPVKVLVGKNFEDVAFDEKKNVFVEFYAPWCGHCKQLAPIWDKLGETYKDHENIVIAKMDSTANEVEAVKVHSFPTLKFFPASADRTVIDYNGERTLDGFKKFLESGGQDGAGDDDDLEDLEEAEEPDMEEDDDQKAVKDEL
Vif imaging – HIV Vif self-association inhibitors, primary screen, imaging, HEK293T, single point | HEK293T cells, Vif self-association by quenched fluorescence, 24 h | inhibition, % at 7.49 µM | 340,000 tested, 0.35% active | AID 602346, 2012; in the data active = inhibition above about 50%, passing the limit was not always enough
ERp5 block – inhibitors of ERp5-driven insulin aggregation, primary screen, biochemical, turbidity, absorbance 650 nm, single point; Protein disulfide-isomerase A6 (Homo sapiens), Q15084; 90 min; inhibition, % at 9.99 µM; 350,000 tested, 0.05% active; AID 651711, 2012;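 active = mean replicate inhibition above about 25%, with every replicate also reaching it, limit read from the data, passing the limit was not always enough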
Starred values were filed as active, the others as inactive; i = inactive; ? = inconclusive; · = no result shown; ! = not confirmed by another sample. Shown are actives, neighbours in structure and some others; about 0.64% of the full set was active somewhere.

SMILES	PvdQ inh	AI-2 QS mod	PDI inh	Vif imaging	ERp5 block
CN(C)C(=O)C[C@@H]1C[C@H]2c3cc(NS(C)(=O)=O)ccc3O[C@H]2[C@@H](CO)O1	·	·	·	·	93*
C[C@H]1CN([C@@H](C)CO)C(=O)c2ccccc2-c2ccccc2CO[C@H]1CN(C)Cc1ccc(C(=O)O)cc1	·	·	·	·	-8
N#C/C(=C\c1ccc(N2CCOCC2)o1)C(=O)NCC1CCCO1 (stereo not given)	-3	37	-1	111*	-1
O=c1c2cc(Br)ccc2nc(-c2ccc([N+](=O)[O-])cc2)n1O	-10	-167*	-3	4	19
Cc1cc(C)c2c(=O)n3c(nc2c1)C(Cc1ccccc1)NC(=O)c1cccnc1-3 (stereo not given)	·	·	-1	4	-5
COc1cccc(CNc2cnc3ccccc3c2)c1O	-8	-57	0	·	·
COc1ccc(Br)cc1C(=O)Nc1ccc(N2CCCC2)cc1	-11	21	-5	143*	2
O=C(NCc1ccc(OC(F)(F)F)cc1)c1cccc2c1C(=O)c1ccc(N3CCC(Cc4ccccc4)CC3)cc1S2(=O)=O	9	·	-1	·	-4
CCc1cccc2c(C(=O)COC(=O)c3ccc([N+](=O)[O-])s3)c[nH]c12	1	-206*	-11	0	4
CN(C)C(=O)c1cccc(-c2ccc([C@H]3[C@H](CO)N4C(=O)CN(C(=O)CC5CC5)C[C@@H]34)cc2)c1	·	·	·	·	7
COC(=O)c1cc(NC(=S)NCc2ccc(Cl)cc2)cc(C(=O)OC)c1	-14	-40	11	4	·
O=C(COc1ccc(F)cc1Br)NCC1(N2CCCCC2)CCCCC1	-14	·	-13	5	8
Cc1ccc(S(=O)(=O)NCC[C@H]2CC[C@@H](NC(=O)c3cccc(F)c3)[C@@H](CO)O2)cc1	·	·	·	·	11
CC(C)NC(=O)Nc1ccc2c(c1)C(=O)N([C@H](C)CO)C[C@@H](C)[C@@H](CN(C)Cc1ccc(Cl)c(Cl)c1)O2	·	·	·	·	8
N/C(=N/OC(=O)c1ccccc1Cl)c1ncc([N+](=O)[O-])s1	-8	-86*	2	2	-4
C[C@@H]1CN([C@H](C)CO)C(=O)c2cc(NC(=O)c3ccccc3)ccc2O[C@@H](C)CCCCO[C@@H]1CN(C)C(=O)Cc1ccccc1	·	·	·	·	1
CC(C)C#Cc1ccc2c(c1)O[C@H](CN(C)C(=O)C1CC1)[C@H](C)CN([C@@H](C)CO)S2(=O)=O	·	·	·	·	-2
C[C@@H]1CN([C@H](C)CO)C(=O)Cc2cc(NC(=O)Nc3ccc(F)cc3)ccc2O[C@@H]1CN(C)Cc1ccc(C(=O)O)cc1	·	·	·	·	2
O=C(Cc1sc(Nc2ccccc2)nc1-c1ccccc1)NCc1ccccc1	5	46	6	98*	-6
CCOc1ccc(Nc2nc3c(C)cccc3cc2C#N)cc1	-21	22	-7	82*	4
C[C@@H]1CN([C@H](C)CO)C(=O)c2cc(-c3cccc(C#N)c3)cnc2O[C@@H]1CN(C)C(=O)C1CCC1	·	·	·	·	2
CCOc1ccc(-c2cc(C(=O)NCCCn3ccnc3)c3cc(Br)ccc3n2)cc1	-2	9	-2	61*	-4
CC(C)c1ccc(NC(=O)COc2ccccn2)cc1	8	-83*	-8	-2	1
CCNC(=O)C[C@@H]1CC[C@@H]2[C@H](COc3ccc(NC(=O)Nc4c(C)noc4C)cc3C(=O)N2C)O1	·	·	·	·	-2
Cc1c(NC(=O)C(C)OC(=O)c2sc3ccccc3c2Cl)c(=O)n(-c2ccccc2)n1C (stereo not given)	-9	17	6	108*	4
SMILES	PvdQ inh	AI-2 QS mod	PDI inh	Vif imaging	ERp5 block
CC(C)CN1C(=O)C(=O)N(CC(=O)c2ccc3c(c2)OCO3)C1=O	9	16	18	147*	1
O=C(CN1C(=O)c2cccc3cccc1c23)Nc1ccc(S(=O)(=O)N2CCOCC2)cc1	-6	-96*	15	13	·
O=C(NCc1cccc(C(F)(F)F)c1)c1cccc2c1C(=O)c1ccc(N3CCC(Cc4ccccc4)CC3)cc1S2(=O)=O	2	·	10	122*	·
Cc1cc2ncc(Cl)nc2cc1C	-9	11	-1	3	·
C/C=C/C(=O)OCC(=O)Nc1ccccc1Br	2	-1	3	7	3
CC(=O)N1[C@@H]2c3cccc(=O)n3C[C@@H]2[C@@H](CO)[C@@H]1C(=O)NCc1ccc(F)cc1	·	·	·	·	2
COc1ccccc1S(=O)(=O)N[C@H]1CC[C@H](CC(=O)NCc2cc(F)cc(F)c2)O[C@@H]1CO	·	·	·	·	1
CC1CCN(CCNC(=O)c2ccc3c(=O)n(CCc4ccccc4)c(=O)[nH]c3c2)CC1	·	·	·	·	0
C[C@H](O)C#Cc1cnc2c(c1)C(=O)N([C@H](C)CO)C[C@H](C)[C@H](CN(C)C(=O)Nc1ccc(F)cc1)O2	·	·	·	·	10
O=C(Nc1nccs1)[C@H]1[C@H](CO)[C@H]2Cn3c(ccc(-c4ccccc4)c3=O)[C@H]2N1CC1CCCC1	·	·	·	·	3
CO[C@H]1CN(C)C(=O)c2cc(NC(=O)c3ccccc3)ccc2OC[C@@H](C)N(C(=O)CN(C)C)C[C@H]1C	·	·	·	·	0
COc1cc(C(=O)NC2CC3CCCC(C2)N3Cc2ccccc2)cc(OC)c1OC (stereo not given)	-7	1	4	2	1
CCNC(=O)C[C@@H]1CC[C@H]2[C@H](COc3ccc(NC(=O)c4ccc(F)cc4)cc3C(=O)N2C)O1	·	·	·	·	-10
COc1ccc(-c2nnc(NC(=O)c3ccc([N+](=O)[O-])o3)o2)c(OC)c1	0	-88*	1	-3	1
CN(/N=C/c1ccc(N(C)C)cc1)C1=NS(=O)(=O)c2ccccc21	-14	9	-2	128*	-1
COc1ccccc1CNC(=O)c1ccc(NC2=NC3CS(=O)(=O)CC3S2)cc1 (stereo not given)	-4	0	-2	23	-15
NCCCC[C@H](N[C@@H](CCc1ccccc1)C(=O)O)C(=O)N1CCC[C@H]1C(=O)O	5	7	-5	79*!	-2
O=c1sc(N2CCN(c3ccc(F)cc3)CC2)nc2ccsc12	-2	13	·	68*	-13
CCOc1c(Cl)cc(CNC(C)(C)CC(C)(C)C)cc1OC	-6	28	35*	-6	·
Cc1cccc2c1-c1sc(C(=O)Nc3nccs3)cc1CO2	-9	18	-13	0	?
CC1Oc2ccccc2C=C1/C=N/Nc1ccc(C(=O)O)cc1 (stereo not given)	10	-92*	-13	1	-6
COc1cc2nc(N(CCCN(C)C)C(=O)c3ccc(S(=O)(=O)N4CCc5ccccc54)cc3)sc2cc1OC	3	36	0	50*	4
Cc1ccc2nc3n(c(=O)c2c1)-c1ncccc1C(=O)NC3Cc1ccc(O)cc1 (stereo not given)	·	·	37*	2	-6
